PubChem BioAssay (NCATS)
Values without a mark were called inactive. Inconclusive results are not listed. Entries that show only a call come without a potency. The source made the active and inactive calls. The call rests on the fitted dose curve; in most records, active means well fitted curve in the direction sought with a large enough effect; inconclusive means small, poorly fitted or top-dose-only effect, or another doubt; inactive means no such curve, though single readings can be large; an effect the other way counts as inactive or inconclusive.

Experiments:
[1] = target: Glutathione peroxidase 1 (Homo sapiens) (UniProt P07203); experiment: Primary qHTS Assay for Inhibitors of Recombinant Selenoprotein Glutathione Peroxidase 1 (GPX1) (AID 1845191); further: nearly all actives have a fitted effect of over 65% in size
Outline: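 10 nM GPX1 + cpd, 30 min RT; start w/ 1 mM GSH, 0.5 mM cumene hydroperoxide, 0.5 mM NADPH, 100 nM GR, 0.01% BSA; buffer 50 mM Tris-HCl pH 7.5, 2 mM EDTA, 150 mM NaCl; Fl 340/450, 0 & 15 min.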

[2] = target: Phospholipid hydroperoxide glutathione peroxidase GPX4 (Homo sapiens) (UniProt P36969); experiment: Primary qHTS Assay for Inhibitors of Recombinant Selenoprotein Glutathione Peroxidase 4 (GPX4) (AID 1845192); further: nearly all actives have a fitted effect of over 65% in size; on activity change, negative = inhibition: series mostly up to about 50 µM
Outline: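 NADPH consumption, followed by fluorescence at 340/450 nm between 0 and 15 min, reports GPX4 activity via coupled glutathione reductase (100 nM). Enzyme 200 nM was pre-exposed to compound 30 min; 0.5 mM cumene hydroperoxide and 1 mM GSH served as substrates.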

[3] = target: Luciferin 4-monooxygenase (Photinus pyralis) (UniProt P08659); experiment: Primary firefly luciferase (FLuc) qHTS assay for identification of artifact compounds. (AID 1845220); further: nearly all actives have a fitted effect of over 60% in size; on activity change, negative = inhibition: series mostly up to about 54 µM
Outline: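 Compounds sat 15 min at room temperature with 10 uM luciferin and 10 uM ATP (pH 7.6 Tris acetate). Firefly luciferase (10 nM final) was then added, and luminescence was read 5 min later. Data normalized to no-enzyme and DMSO controls were Hill-fitted.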

[4] = Primary fluorescence-based thiol-reactive (MSTI) qHTS assay for identification of artifact compounds. (AID 1845221); further: nearly all actives have a fitted effect of over 65% in size; further: potency means the concentration at half of the fitted maximal effect;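 on activity change, negative = thiol reactive: series mostly up to about 54 µM; thiol-reactive compounds lower the probe fluorescence signal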
Outline: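 A multi-concentration qHTS design tested compounds against 4 uM MSTI, pH 7.4 phosphate-buffered saline. Plates were protected from light for 1 h at room temperature before imaging fluorescence.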

[5] = tested on: Nanoluciferase (engineered Oplophorus gracilirostris luciferase); experiment: Primary Nanoluciferase (NLuc) qHTS assay for identification of artifact compounds. (AID 1845222); further: series mostly up to about 54 µM
Outline: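 Luminescence from secreted NLuc (filtered, 1:55-diluted S16 cell medium) read 5 min after Nano-Glo substrate; compounds preincubated 15 min, RT. Hill fits of inhibition normalized to DMSO and no-enzyme.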

[6] = Primary redox qHTS assay for identification of artifact compounds. (AID 1845223)
Outline: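 Amplex Red (25 uM) and HRP (250 mU/mL) in HBSS, with compounds for 15 min, then 250 uM DTT for 30 min, room temperature, dark. Fluorescence 525/598 nm read; normalized to DMSO and 10 uM DA3003; Hill fit.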

Chain of Glutathione peroxidase 1 (Homo sapiens) (P07203 whole entry, looked up): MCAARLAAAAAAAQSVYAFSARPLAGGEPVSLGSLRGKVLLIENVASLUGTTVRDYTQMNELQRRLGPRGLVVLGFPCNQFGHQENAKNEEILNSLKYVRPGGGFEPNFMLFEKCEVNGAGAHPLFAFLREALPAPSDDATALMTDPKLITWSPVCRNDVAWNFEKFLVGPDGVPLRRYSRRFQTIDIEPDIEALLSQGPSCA
Chain of Phospholipid hydroperoxide glutathione peroxidase GPX4 (Homo sapiens) (P36969 whole entry, looked up): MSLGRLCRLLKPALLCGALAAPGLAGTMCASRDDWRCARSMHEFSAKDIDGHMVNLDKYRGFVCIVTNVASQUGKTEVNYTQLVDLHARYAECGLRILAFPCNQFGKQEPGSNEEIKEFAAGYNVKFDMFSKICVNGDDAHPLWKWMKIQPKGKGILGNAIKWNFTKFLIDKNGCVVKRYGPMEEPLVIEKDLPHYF

## COC(=O)C1=CO[C@@H](O)C2C(CO)=CCC12 (stereo not given in full)
[1]
  Potency: inactive
[2]
  Potency: inactive
[3]
  Potency: inactive
[4]
  Potency: inactive
[5]
  Potency: inactive
[6]
  Potency: inactive

## COC(=O)C1(C)CCC2(C(=O)O)CCC3(C)C(=CCC4C5(C)CC(O)C(OC6OCC(O)C(O)C6O)C(C)(CO)C5CCC43C)C2C1 (stereo not given)
[1]
  Potency: inactive
[2]
  Potency: inactive
[3]
  Potency: inactive
[4]
  Potency: inactive
[5]
  Potency: inactive
[6]
  Potency: inactive

## CC(C)[C@@H]1C(=O)N(S(C)(=O)=O)[C@@H]2CCN(C(=O)/C=C/CN3CCCCC3)[C@H]21
[1]
  Potency: inactive
[2]
  Potency: inactive
[3]
  Potency: inactive
[4]
  Potency: inactive
[5]
  Potency: inactive
[6]
  Potency: inactive

## Cc1ccc(C)c(OCCn2cc(C(=O)O)c3ccccc32)c1
[1]
  Potency: inactive
[2]
  Potency: inactive
[3]
  Potency: inactive
[4]
  Potency: inactive
[5]
  Potency: inactive
[6]
  Potency: inactive

## C=C1C(=O)OC2CC(C)=C(C(C)CCCO)C(O)C12 (stereo not given)
[1]
  Potency: inactive
[2]
  Potency: inactive
[3]
  Potency: inactive
[4]
  Potency: 5.97 µM (active)
[5]
  Potency: inactive
[6]
  Potency: inactive

## CN(C)C(=O)NC1CCC(CCN2CCN(c3cccc(Cl)c3Cl)CC2)CC1 (stereo not given)
[1]
  Potency: inactive
[2]
  Potency: inactive
[3]
  activity change, negative = inhibition: 2.95% [at 11.6 µM]
[4]
  activity change, negative = thiol reactive: 20.5% [at 11.5 µM]
[5]
  activity, negative = inhibition: -1.17% [at 11.6 µM]
[6]
  redox activity (% of DA3003): -4.67% [at 11.5 µM]

## CCC(O)(C(=O)OCc1ccccc1NC(=O)CCC(=O)O)C(C)O (stereo not given)
[1]
  Potency: inactive
[2]
  Potency: inactive
[3]
  Potency: inactive
[4]
  Potency: inactive
[5]
  Potency: inactive
[6]
  Potency: inactive

## COc1cc(/C=C/C=O)cc(OC)c1O[C@@H]1O[C@H](CO)[C@@H](O)[C@H](O)[C@H]1O
[1]
  Potency: inactive
[2]
  Potency: inactive
[3]
  Potency: inactive
[4]
  Potency: 14.7 µM (active)
[5]
  Potency: inactive
[6]
  Potency: inactive

## O=C1CSc2ccccc2N1Cc1cccc(C(F)(F)F)c1
[1]
  Potency: inactive
[2]
  Potency: inactive
[3]
  Potency: inactive
[4]
  Potency: inactive
[5]
  Potency: inactive
[6]
  Potency: inactive

## C=C1CC[C@H]2[C@@](C)(CCC(O)[C@@]2(C)CO)[C@@H]1CCC1=CCOC1=O (stereo not given in full)
[1]
  Potency: inactive
[2]
  Potency: inactive
[3]
  Potency: inactive
[4]
  Potency: inactive
[5]
  Potency: inactive
[6]
  Potency: inactive

## CC(=O)N[C@H]1[C@H](O[C@H]2CC[C@@]3(C)C(CC[C@]4(C)C3CC=C3[C@@H]5CC(C)(C)CC[C@]5(C(=O)OC5OCC(O)C(O)C5O)CC[C@]34C)C2(C)C)O[C@H](COC2OC(C)C(O)C(OC3OC(C)C(O)C(O)C3O)C2O)[C@@H](O)[C@@H]1O (stereo not given in full)
[1]
  Potency: inactive
[2]
  Potency: inactive
[3]
  outcome: inactive [at 11.6 µM]
[4]
  activity change, negative = thiol reactive: 127% [at 11.5 µM]
[5]
  activity, negative = inhibition: 4.87% [at 11.6 µM]
[6]
  redox activity (% of DA3003): 3.21% [at 11.5 µM]

## CC12CCC(=O)C=C1C(O)CC1C2C(O)CC2(C)C1CC[C@]2(O)C(=O)CO (stereo not given in full)
[1]
  Potency: inactive
[2]
  Potency: inactive
[3]
  activity change, negative = inhibition: 2.02% [at 11.6 µM]
[4]
  activity change, negative = thiol reactive: -1.91% [at 11.5 µM]
[5]
  activity, negative = inhibition: 4.05% [at 11.6 µM]
[6]
  redox activity (% of DA3003): -2.06% [at 11.5 µM]

## CC(C)CNCc1ccc(-c2ccccc2S(=O)(=O)N2CCCC2)cc1
[1]
  Potency: inactive
[2]
  Potency: inactive
[3]
  Potency: inactive
[4]
  Potency: inactive
[5]
  Potency: inactive
[6]
  Potency: inactive

## CCCOC(c1cc2nccc(C(=O)O)c2[nH]1)c1ccccc1Cl (stereo not given)
[1]
  Potency: inactive
[2]
  Potency: inactive
[3]
  Potency: inactive
[4]
  Potency: inactive
[5]
  Potency: inactive
[6]
  Potency: inactive

## O=C(NCc1cccc(O)c1)c1cc2cc(F)ccc2[nH]1
[1]
  Potency: inactive
[2]
  Potency: inactive
[3]
  Potency: inactive
[4]
  Potency: inactive
[5]
  Potency: inactive
[6]
  Potency: inactive

## Cc1cc(Nc2ncc3cc(-c4c(Cl)cccc4Cl)c(=O)n(C)c3n2)ccc1F
[1]
  Potency: inactive
[2]
  Potency: inactive
[3]
  Potency: inactive
[4]
  Potency: inactive
[5]
  Potency: inactive
[6]
  Potency: inactive

## CC1(C)CCCC2(C)C=C(C(=O)O)C(O)CC12 (stereo not given)
[1]
  Potency: inactive
[2]
  Potency: inactive
[3]
  Potency: inactive
[4]
  Potency: inactive
[5]
  Potency: inactive
[6]
  Potency: inactive

## COc1cc(C(=O)NC2CCN(C)CC2)ccc1Nc1ncc2c(n1)N(C1CCCC1)CC(F)(F)C(=O)N2C
[1]
  Potency: inactive
[2]
  Potency: inactive
[3]
  Potency: inactive
[4]
  Potency: inactive
[5]
  Potency: inactive
[6]
  Potency: inactive

## C/C=C(\C)C(=O)O[C@H]1[C@@H](O[C@]2(COC(=O)CC(C)C)O[C@H](COC(=O)C(C)CC)[C@@H](OC(C)=O)[C@@H]2O)O[C@H](COC(C)=O)[C@@H](O)[C@@H]1O (stereo not given in full)
[1]
  Potency: inactive
[2]
  Potency: inactive
[3]
  Potency: inactive
[4]
  Potency: inactive
[5]
  Potency: inactive
[6]
  Potency: inactive

## COc1c2c(c(C)c3c1C(=O)OC3)O[C@@]1(C)CC(O)C(C(C)(C)O)[C@](C)(CCC(=O)O)[C@H]1C2 (stereo not given in full)
[1]
  Potency: inactive
[2]
  Potency: inactive
[3]
  Potency: inactive
[4]
  Potency: inactive
[5]
  Potency: inactive
[6]
  Potency: inactive
